± gives the standard deviation of the averaged measurements.
Assays:
Experiment in all cases: MAPPIT interaction score (arbitrary units); higher = stronger binary interaction signal, active = hit call of the paper;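 active = MAPPIT score above the 99th percentile of random reference set scores in the same batch; inactive = at or below it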
Sxl = conditions: MAPPIT configuration: N-N; pair source set: Lit-BM-16
Syp = conditions: MAPPIT configuration: N-N; pair source set: DPIM
THG = conditions: MAPPIT configuration: N-N; pair source set: screen_2
Taf12 = conditions: MAPPIT configuration: N-N; pair source set: Curagen_low_conf
Tcs6 = conditions: MAPPIT configuration: N-N; pair source set: screen_2
TfIIA-L = conditions: MAPPIT configuration: N-N; pair source set: screen_2
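Further: HEK293T cells with Epo stimulation, STAT-responsive firefly luciferase reporter, fold induction versus unstimulated cells divided by the larger fold induction of two negative controls lacking either bait or prey.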

B1: Unr (protein)
chain: MNTQSKVYRTGEEIYDNLPCDSYFNMNAIRNLGIPTTFPTIGTFTLDSTTLGLQPQGQGPSPQQQQHQQQQQQQQQQHQQNMHHHQHQQQHMQQQQQQQQHQQQHQQQQHQQQQQHQQQQQQQQQHPTIGMFDANEVNDVIQNPPQIGVFQSNSVLTNGAGSGSSIFGSQSSNSSAAAADPSQTTRETGIIEKLLHSYGFIQCCERQARLFFHFSQFSGNIDHLKIGDPVEFEMTYDRRTGKPIASQVSKIAPEVVLSEERVTGTVTTELRTDSANNVLNSSETTGRISYENRGECFFLPYTKDDVEGNVNLRAGDKVSFQIATNQRGNLGACHIRLENPAQPVKYRGVVCSMKESFGFIERADVVKEIFFHFSEAEGNVELRPGDDVEFTIQTRSSASVPPQGREFACNITRLAPGSVIFEDVDSTVYKGQVLKSLDRNNPVRQNNDPLPGRIRYRALDYSEVEVPFGDKDQKGDFTLRHGDWVQFLLATDRRDQLQRATSIALLDETFKVSGEKREQGTIASLKEGFGFLRCVERQARLFFHFTEVLDTSREIDINDEVEFTVIQEPGLAYNNSRLQAIRIKHLPPNSVQFETLVASNIEGCVTREAPKSPIKSQDRVEGGVITYEHADVKKTIMYFLKDCEKPPRIGERVRFDIYMVKRNKECIAVNVQQVSLHQQQQQQQQQLHLNQSNAGANINQNDQLGGLSNGISSSSSNASLQNGYVMHGSPGGSTSSVGSNNPVHLDEFKMENNNHAGSDAGQVYRGFIAVMKENFGFIETLSHDEEVFFHFSNYMGNPNWLELGQEVEYTLARNGNTSVSGNCLPAENVRMLPKNSIPQPAVLETTHNGVVARPLRCINPDQQEYAGLIEILDELRTTVISQHEFGITSLVNKRDLLQKGDLVSFRIDESGRAACVNAVRQKKRATVDSIKGQFGFLNFEVEDGKKLFFHMSEVQGNTVALHPGDTVEFSVVTNQRNGKSSACNVLKINDRPDRLISRLKLNGDDTVPRLILIRAPKGPQGKGFSVLARHPRIPGNLVE
With B1 the MAPPIT interaction score (Sxl) was 1.51 (inactive).

B2: grass (protein)
chain: MMIASSLAVLYGIAIVSSMGVQSARADYADDCTTPDGDQGQCMPFSSCRTIEERLTEAQKAGQKVPADYASYLQKALCGEFNGVRHFCCPSANIQHNSKVMSLFKDENFDCGNFLSQRVSNGYEVKLSSRPWMALLRYQQFGESRFLCGGAMISERYILTAAHCVHGLQNDLYEIRLGEHRISTEEDCRQQGRKKKCAPPVVNVGIEKHLIHEKYDARHIMHDIALLKLNRSVPFQKHIKPICLPITDELKEKAEQISTYFVTGWGTTENGSSSDVLLQANVPLQPRSACSQAYRRAVPLSQLCVGGGDLQDSCKGDSGGPLQAPAQYLGEYAPKMVEFGIVSQGVVTCGQISLPGLYTNVGEYVQWITDTMASNGL
For B2, the MAPPIT interaction score (Syp) was -0.0477 (inactive).

B3: snf (protein)
chain: MEMLPNQTIYINNLNEKIKKEELKKSLYAIFSQFGQILDIVALKTLKMRGQAFVIFKEIGSASNALRTMQGFPFYDKPMQIAYSKSDSDIVAKIKGTFKERPKKVKPPKPAPGTDEKKDKKKKPSSAENSNPNAQTEQPPNQILFLTNLPEETNEMMLSMLFNQFPGFKEVRLVPNRHDIAFVEFTTELQSNAAKEALQGFKITPTHAMKITFAKK
With B3 the MAPPIT interaction score (THG) was 0.333 (inactive).

B4: CtsF (protein)
chain: MRLFAAATVALVLLLGQAAGEELAEERAGQAQGDAESTESSETTTDQAVSEPPITLVHVLNPGEREYLSPNLIGVQNIAMTFLPLSMNFVNIIDAFREITAGVRYEILLNALDTKAIQPAEADIVCRLVILEKPWLRTQWGDKHRELVTSNCTDPAVNSVAGDPAEKARLLNEKYVHRSRRSANDILGRHKPYDEEAAKAQLQKSLDKLTAGEGPHYKIVKVYSASRQVDSGILTRIDADLIDGSEEQHRCIVDIWTKVWVRKDEHEITFKCRNQPVVQARHTRSVEWAEKKTHKKHSHRFDKVDHLFYKFQVRFGRRYVSTAERQMRLRIFRQNLKTIEELNANEMGSAKYGITEFADMTSSEYKERTGLWQRDEAKATGGSAAVVPAYHGELPKEFDWRQKDAVTQVKNQGSCGSCWAFSVTGNIEGLYAVKTGELKEFSEQELLDCDTTDSACNGGLMDNAYKAIKDIGGLEYEAEYPYKAKKNQCHFNRTLSHVQVAGFVDLPKGNETAMQEWLLANGPISIGINANAMQFYRGGVSHPWKALCSKKNLDHGVLVVGYGVSDYPNFHKTLPYWIVKNSWGPRWGEQGYYRVYRGDNTCGVSEMATSAVLA
With B4 the MAPPIT interaction score (Taf12) was 0.31 (inactive).

B5: Tcs3 (protein)
chain: MVCALGIEGSANKIGIGIIRDGKVLANVRRTYITPPGEGFLPKETAKHHREAILGLVESSLKEAQLKSSDLDVICYTKGPGMAPPLLVGAIVARTLSLLWNIPLLGVNHCIGHIEMGRLITGAQNPTVLYVSGGNTQVIAYSNKRYRIFGETIDIAVGNCLDRFARIIKLSNDPSPGYNIEQLAKSSNRYIKLPYVVKGMDVSFSGILSYIEDLAEPGKRQNKRKKPQEEEVNNYSQADLCYSLQETIFAMLVEITERAMAHCGSNEVLIVGGVGCNERLQEMMRIMCEERGGKLFATDERYCIDNGLMIAHAGAEMFRSGTRMPFEESYVTQRFRTDEVLVSWRDD
For B5, the MAPPIT interaction score (Tcs6) was 1.93 (inactive).

B6: TfIIA-S-2 (protein)
chain: MNYQHYRATTLGRTLQDTLDEMMERGDITKKIANLVLLRYDKSISTALKDHGTSNMSFTAERLETFRCCDNVWTLILKDAEFREDQHSLKVDVVKIVACLGTDNGNE
In the case of B6, the MAPPIT interaction score (TfIIA-L) is reported as 3.17 ± 3.8.

Source: the supplement of paper PMC10105736
